Results as given in PubChem BioAssay (NCI).
This is part of a sample that, as a whole, favours compounds with a hit. Of some 79,000 tested, about 15% had one in any assay. Calls of active or inactive are those of the source. Cut-off read from the data, not from the text of the source: active = growth inhibition above about 70%; inactive = the rest.

Tests used:
[1] = NCI Yeast Anticancer Drug Screen. Data for the rad50 strain (AID 155);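 note: 0% = growth of vehicle-only cultures of the same strain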; conditions: S. cerevisiae rad50 strain growth inhibition, hits give high values
Procedure, shortened: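 A DNA repair-deficient yeast mutant serves as the test organism; compound-induced growth inhibition is calculated against vehicle-treated cells.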

[2] = NCI Yeast Anticancer Drug Screen. Data for the mec2-1 strain (AID 157); conditions: S. cerevisiae mec2-1 strain, hits give high values
Procedure, shortened: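 Mutant yeast (mec2-1) grown with compound; growth inhibition relative to vehicle control reported.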

[3] = NCI Yeast Anticancer Drug Screen. Data for the sgs1 mgt1 strain (AID 161);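 note: 0% = growth of cultures given vehicle only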; conditions: S. cerevisiae sgs1 mgt1 strain, hits give high values
Procedure, shortened: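 Growth of a repair-deficient yeast mutant was monitored after compound treatment and expressed as inhibition relative to vehicle-treated cultures.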

[4] = NCI Yeast Anticancer Drug Screen. Data for the cln2 rad14 strain (AID 165);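 note: 0% = growth equal to vehicle treated cultures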; conditions: S. cerevisiae cln2 rad14 strain, hits give high values
Procedure, shortened: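 Readout is yeast growth inhibition versus vehicle-treated controls, using a strain with cln2 and rad14 alterations exposed to compound.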

[5] = NCI Yeast Anticancer Drug Screen. Data for the bub3 strain (AID 167); conditions: S. cerevisiae bub3 mutant strain, hits give high values
Procedure, shortened: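 Inhibition values come from growth of compound-treated mutant yeast normalised to vehicle-treated controls.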

[6] = NCI Yeast Anticancer Drug Screen. Data for the mlh1 rad18 strain (AID 175); conditions: S. cerevisiae mlh1 rad18 strain growth inhibition, hits give high values
Procedure, shortened: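 Genetically defined yeast (DNA repair-deficient) exposed to compounds; growth inhibition determined relative to vehicle.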

[7] = at 5.0 µM (retest, dose inferred, filed as 0.5)
[8] = at 50.0 µM (retest, dose inferred, filed as 5.0)

Measured: growth inhibition

CCOC(=O)/C(=C\c1ccc(Cl)cc1)C(C)=O
active: [1]; [8] 98% | [1]; at 50.0 µM 93.2% | [2]; [8] 99% | [2]; at 50.0 µM 94.5% | [3]; [8] 98% | [3]; at 50.0 µM 93.3% | [4]; [8] 98% | [4]; at 50.0 µM 92% | [5]; [7] 79% | [5]; [8] 99% | [5]; at 50.0 µM 92.2% | [6]; [7] 79% | [6]; [8] 98% | [6]; at 50.0 µM 91.5%
inactive: [1]; [7] 31% | [2]; [7] 49% | [3]; [7] 33% | [4]; [7] 29%

CC(=O)OC[C@@H](OC(C)=O)[C@H](OC(C)=O)c1cnn(-c2ccccc2)n1
inactive: [1]; [7] -3% | [1]; [8] -11% | [1]; at 50.0 µM -0.85% | [2]; [7] -1% | [2]; [8] -6% | [2]; at 50.0 µM 3.15% | [3]; [7] -4% | [3]; [8] 14% | [3]; at 50.0 µM 3.25% | [4]; [7] -1% | [4]; [8] -2% | [4]; at 50.0 µM -5.7% | [5]; [7] 13% | [5]; [8] 29% | [6]; [7] 3% | [6]; [8] -3% | [6]; at 50.0 µM 12.8%
active: [5]; at 50.0 µM 71.8%

O=C(O)C(O)Cc1ccc(O)cc1 (centres undefined)
inactive: [1]; [7] -150% | [1]; [8] -144% | [1]; at 50.0 µM -3.2% | [2]; [7] -46% | [2]; [8] -51% | [2]; at 50.0 µM 1.1% | [3]; [7] -61% | [3]; [8] -61% | [3]; at 50.0 µM 3.7% | [4]; [7] -62% | [4]; [8] -69% | [4]; at 50.0 µM 39.2% | [5]; [7] -70% | [5]; [8] -86% | [5]; at 50.0 µM -13.3% | [6]; [7] -140% | [6]; [8] -122% | [6]; at 50.0 µM -6.4%

Nc1cccc2c1C(=O)c1ccc(Cl)cc1C2=O
inactive: [1]; [7] 69% | [2]; [7] 18% | [2]; [8] 34% | [3]; [7] 4% | [3]; [8] 61% | [3]; at 50.0 µM 55% | [4]; [7] 0% | [4]; [8] 6% | [4]; at 50.0 µM -17.6% | [5]; [7] 12% | [5]; [8] 39% | [6]; [7] 15% | [6]; [8] 60% | [6]; at 50.0 µM 44.8%
active: [1]; [8] 81% | [1]; at 50.0 µM 93.7% | [2]; at 50.0 µM 71.8% | [5]; at 50.0 µM 85.4%

ClC1=C(Cl)C(Cl)=C(Cl)C1
inactive: [1]; [7] 6% | [2]; [7] 7% | [2]; at 50.0 µM 51.4% | [3]; [7] 10% | [3]; at 50.0 µM 48.5% | [4]; [7] 5% | [4]; at 50.0 µM 3.55% | [5]; [7] 4% | [6]; [7] 0%
active: [1]; [8] 93% | [1]; at 50.0 µM 88.2% | [2]; [8] 97% | [3]; [8] 93% | [4]; [8] 85% | [5]; [8] 96% | [5]; at 50.0 µM 79.9% | [6]; [8] 96% | [6]; at 50.0 µM 91.5%

O=C(O)c1c(-c2ccccc2)cc(-c2ccccc2)cc1-c1ccccc1
active: [1]; [7] 93% | [1]; [8] 98% | [1]; at 50.0 µM 99.1% | [2]; [7] 90% | [2]; [8] 98% | [2]; at 50.0 µM 99.2% | [3]; [7] 93% | [3]; [8] 99% | [3]; at 50.0 µM 99.3% | [4]; [7] 90% | [4]; [8] 98% | [4]; at 50.0 µM 97.8% | [5]; [7] 88% | [5]; [8] 95% | [5]; at 50.0 µM 98.2% | [6]; [7] 92% | [6]; [8] 98% | [6]; at 50.0 µM 98.9%

Nc1ccc2nc(Nc3ccc(F)cc3)cnc2c1
inactive: [1]; [7] -11% | [1]; [8] 63% | [1]; at 50.0 µM 63.5% | [2]; [7] -9% | [2]; [8] 27% | [2]; at 50.0 µM 15.4% | [3]; [7] -18% | [3]; [8] 36% | [3]; at 50.0 µM 56% | [4]; [7] 17% | [4]; [8] 49% | [4]; at 50.0 µM 28.9% | [5]; [7] 7% | [5]; at 50.0 µM 60% | [6]; [7] 7% | [6]; at 50.0 µM 65.2%
active: [5]; [8] 73% | [6]; [8] 77%

COc1ccc(NC(=O)CSC(N)=O)cc1
inactive: [1]; [7] 5% | [1]; [8] 12% | [1]; at 50.0 µM 49.1% | [2]; [7] -1% | [2]; [8] 20% | [2]; at 50.0 µM 23.2% | [3]; [7] 3% | [3]; [8] 18% | [3]; at 50.0 µM 64.1% | [4]; [7] 0% | [4]; [8] -5% | [4]; at 50.0 µM 21.9% | [5]; [7] 3% | [5]; [8] 25% | [5]; at 50.0 µM 53% | [6]; [7] 3% | [6]; [8] 12% | [6]; at 50.0 µM 51.6%

CC1=CC(=N/O)/C=CC/1=C(\C#N)c1ccccc1
active: [1]; [8] 99% | [1]; at 50.0 µM 99.2% | [2]; [8] 99% | [2]; at 50.0 µM 99.4% | [3]; [8] 99% | [3]; at 50.0 µM 99.4% | [4]; [8] 99% | [4]; at 50.0 µM 99.3% | [5]; [8] 99% | [5]; at 50.0 µM 99.4% | [6]; [8] 100% | [6]; at 50.0 µM 98.7%
inactive: [1]; [7] -14% | [2]; [7] -11% | [3]; [7] -6% | [4]; [7] -47% | [5]; [7] -17% | [6]; [7] -20%

COc1ccc(C2COc3c(ccc(O)c3O)C2)cc1OC (centres undefined)
inactive: [1]; [7] -14% | [1]; [8] 28% | [1]; at 50.0 µM 25.2% | [2]; [7] 1% | [2]; [8] 55% | [2]; at 50.0 µM 43.6% | [3]; [7] -3% | [3]; [8] 66% | [3]; at 50.0 µM 40.1% | [4]; [7] 0% | [4]; [8] 41% | [4]; at 50.0 µM 55.7% | [5]; [7] 0% | [5]; [8] 26% | [5]; at 50.0 µM 32.9% | [6]; [7] 0% | [6]; at 50.0 µM 40.2%
active: [6]; [8] 74%

NC(=O)C1CCN(N=Nc2c(-c3ccccc3)n[nH]c2-c2ccccc2)CC1
active: [1]; [7] 79% | [1]; [8] 99% | [1]; at 50.0 µM 99.4% | [2]; [7] 99% | [2]; [8] 100% | [2]; at 50.0 µM 99.5% | [3]; [7] 99% | [3]; [8] 100% | [3]; at 50.0 µM 99.5% | [4]; [7] 99% | [4]; [8] 99% | [4]; at 50.0 µM 99.3% | [5]; [7] 99% | [5]; [8] 99% | [5]; at 50.0 µM 99.5% | [6]; [7] 99% | [6]; [8] 99% | [6]; at 50.0 µM 99.2%

O=C1C(=O)c2ccccc2C=C1C1CCCCC1
inactive: [1]; [7] 13% | [1]; [8] 64% | [2]; [7] 19% | [3]; [7] 14% | [3]; [8] 63% | [4]; [7] 1% | [4]; [8] 43% | [5]; [7] 6% | [5]; [8] 63% | [5]; at 50.0 µM 64% | [6]; [7] 18%
active: [1]; at 50.0 µM 85% | [2]; [8] 72% | [2]; at 50.0 µM 78.2% | [3]; at 50.0 µM 91% | [4]; at 50.0 µM 71.5% | [6]; [8] 80% | [6]; at 50.0 µM 91%

Nc1ccc2c(SCc3ccc([N+](=O)[O-])cc3)c3ccccc3nc2c1
active: [1]; [7] 86% | [1]; [8] 84% | [1]; at 50.0 µM 73.5% | [2]; [7] 98% | [2]; [8] 94% | [2]; at 50.0 µM 87.7% | [3]; [8] 94% | [3]; at 50.0 µM 88.8% | [4]; [7] 90% | [4]; [8] 93% | [4]; at 50.0 µM 84.5% | [5]; [7] 97% | [5]; [8] 94% | [5]; at 50.0 µM 84.2% | [6]; [7] 96% | [6]; [8] 93% | [6]; at 50.0 µM 83.9%
inactive: [3]; [7] 40%
